According to PubChem BioAssay (NCI):
The panel holds about 83,000 compounds, 20% with a hit somewhere; the sample as a whole holds those more often.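 Each cell line was grown in a 96-well plate and treated with one concentration of compound for 48 hours. Values below 10 were considered active.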 Values without a mark were called inactive. The source made the active and inactive calls.

Each compound was assayed on IGROV1 ovarian (assay: NCI-60 one-dose screen, 48 h (100 = growth as untreated, 0 = no growth, -100 = all killed)). Conditions: 10 µM unless noted.

Structure (SMILES) | growth
CC1(C)NCCC[C@]2(C)[C@H]3CC[C@@H]4[C@H]5[C@H](C(=O)/C=C/c6ccco6)CC[C@]5(CO)CC[C@@]4(C)[C@]3(C)CC[C@@H]12 | 89.5%
CCCCCCNC(=O)Oc1ccc(/C(=C(\C)c2ccccc2)c2ccc(OCCCN(C)C)cc2)cc1 | 80.4%
Cc1ccc(-n2nc3c(c(C#N)c2=O)CC(c2ccccc2[N+](=O)[O-])C([N+](=O)[O-])=C3O)cc1 (stereo unspecified) | 86.2%
CN1CCN(CCNc2nccc(-c3c(-c4cccc(O)c4)nc4sccn34)n2)S1(=O)=O | 45.7%
NC(=NCCCOc1ccc(F)cc1)Nc1ccc(Cl)cc1 | 30.9%
Cc1cc(Cl)nc(N(CCNc2ccnc3cc(Cl)ccc23)Cc2ccccn2)n1 | 57.5%
CCOC(=O)c1cc(C#N)n2ccc3ccccc3c12 | 99.7%
N#CC(C(=O)/C(=N/NC(=O)c1ccccc1O)C(C#N)c1ccccc1)c1ccccc1 (stereo unspecified) | 37.7%
N#C/C(=C\c1cccc(C#N)c1)c1ccccc1 | 107%
Cc1nc2ccc(Cl)cn2c1-c1nnc(SCc2ccc([N+](=O)[O-])cc2)o1 | 62.3%
CCN(CC)CCn1c(=O)c2cc(OC)c(OC)cc2c2ccc3cc4c(cc3c21)OCO4 | 29%
COc1ccc2nc(-c3ccc(-c4noc(-c5cc(OC)c(OC)c(OC)c5)n4)cc3)[nH]c2c1 | 110%
CC(C)(C)[Si](C)(C)OC1[C@@H](O[Si](C)(C)C(C)(C)C)[C@@H](CNC(=O)NC(=O)CCl)O[C@H]1n1cnc2c(NC(=O)Nc3ccccc3)ncnc21 (stereo partly specified) | -50.4% (active)
O=C1C=CC(=O)N1c1cccc(Cl)c1 | 117%
O=C(O)c1ccc2c(c1)C(=O)N(Cc1ccccc1)C2=O | 106%
O=C(/C=C/c1c(-c2ccc(Cl)cc2)nn(-c2ccccc2)c1C(F)(F)F)c1ccc(Cl)cc1 | 102%

Structure (SMILES) | growth
O=C1Nc2ccccc2/C1=C\c1c(-c2ccc(F)cc2)nc2ccccn12 | 57.1%
CC(c1ccccc1)C(C(=O)c1ccccc1)c1ccccc1 (stereo unspecified) | 99.5%
C#Cc1cccc(NC(=O)Nc2cccc(NC(=O)CCl)c2)c1 | -57% [8.25 µM] (active)
COc1cc(-c2cc(-c3ccc(N(C)C)cc3)nc(N3CCOCC3)c2C#N)cc(OC)c1OC | 42.2%
C=CCn1c(-c2ccc(-c3nc4ccc(C)cc4[nH]3)cc2)n[nH]c1=S | 97.9%
COc1cc(CC(=O)n2ncc3ccc(N)cc32)cc(OC)c1OC | 90.7%
CCNc1nc2ccc(Nc3ccnc4cc(Cl)ccc34)cc2[nH]1 | 91.3%
Cc1cc2c(c(C)c1Cl)C(=O)/C(=C/c1ccc(O)c(O)c1)O2 | 96.9%
Cc1ccc(-n2c3c(c(-c4ccccc4)c2-c2ccccc2)C2=NCCN2C=N3)cc1 | 62.6%
NS(=O)(=O)c1ccc(CCn2c(SCC(=O)c3ccc(Cl)cc3)nc3ccccc3c2=O)cc1 | 107%
COc1cc(NC(=O)CSc2nc3ccc(C)cc3c(=O)n2Cc2ccccc2)cc(OC)c1OC | 74.3%
CN1[C@@H]2CC[C@H]1/C(=C\c1ccccc1)C(=O)/C2=C/c1ccccc1 | 41.7%
Cc1ccc(C(=O)/C(=C/c2ccc([N+](=O)[O-])cc2)SCc2ccc(Cl)cc2)cc1 | 74.7%
CSc1nc2sc3cccc(Cl)c3n2c(=N)c1C#N | 93.4%
Cc1c2cc[nH]c(=O)c2c(C)c2c1[nH]c1cc(OCCN3CCN(C)CC3)ccc12 | 20.2%
